# According to PubChem BioAssay:
# Unmarked numbers belong to inactive results. The rule behind the calls is not given here. Where a SMILES comes first, the peptide text is derived from it. [ ]: non-standard residue; d: D form. ξ: configuration not given here. ξV = CC(C)C(N)C(=O)O
# Target: Pantothenate synthetase (Mycobacterium tuberculosis (strain ATCC 25618 / H37Rv)) (UniProt P9WIL5)
# Assay: Coupled enzyme confirmation of inhibitors against recombinant Mtb PanC (AID 375);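 note: 0% = full reaction with vehicle and 100% = no enzyme background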
# Conditions: coupled enzyme assay; at 10 µM, stronger effect = higher value
# Pantothenate synthetase (Mycobacterium tuberculosis (strain ATCC 25618 / H37Rv)), sequence (P9WIL5 whole entry, looked up): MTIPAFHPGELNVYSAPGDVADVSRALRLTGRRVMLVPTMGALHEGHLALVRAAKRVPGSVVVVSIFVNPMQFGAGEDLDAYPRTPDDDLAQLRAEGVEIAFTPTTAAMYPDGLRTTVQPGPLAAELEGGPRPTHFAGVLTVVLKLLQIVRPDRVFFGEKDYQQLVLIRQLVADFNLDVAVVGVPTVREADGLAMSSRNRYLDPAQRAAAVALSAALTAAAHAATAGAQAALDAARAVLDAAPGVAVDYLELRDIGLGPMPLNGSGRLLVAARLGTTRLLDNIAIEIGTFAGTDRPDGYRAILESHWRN
row,Compound,inhibition [%]
1,O=C(C1CCCO1)N1CCc2ccccc21 (stereo not given),10
2,CCN(CC)CCN1C(=O)Cn2c(C)c(C)c3cccc1c32,1
3,CCC(Sc1nc(-c2ccccc2)c(C#N)c(=O)[nH]1)C(=O)Nc1cc(C)on1 (stereo not given),0
4,CCCCC(=O)Nc1nn(CCC)c2nc3ccccc3cc12,0
5,CCCc1nc(NCc2ccncc2)c2nnn(Cc3ccccc3F)c2n1,0
6,Cc1ccc(C2=N/C(=C/N3CCOCC3)C(=O)O2)cc1,1
7,COc1ccc(NC(=O)CSc2nnc(Cc3cccn3C)n2-c2ccc(F)cc2)cc1OC,0
8,COC(=O)Cc1c(C)nc2nc(-c3ccccc3)[nH]n2c1=O,0
9,COc1ccc(CN(C(=O)CSc2nnc(-c3ccccc3F)o2)c2ccc(F)cc2)cc1,0
10,COc1cccc(-c2nnc(NC(=O)Cc3cccs3)s2)c1,0
11,CC(=O)OC1CSc2nc3ccccc3n2C1 (stereo not given),0
12,COc1ccc(C2C(C(=O)c3sc(C)nc3C)=C(O)C(=O)N2CCN(C)C)cc1 (stereo not given),9
13,COc1cccc(C2CC(c3ccccc3)n3ncnc3N2)c1 (stereo not given),8
14,O=C1[C@@H]2C(c3ccccc3Cl)=NO[C@@H]2C(=O)N1Cc1ccccc1,0
15,Cn1c(=O)c2c3c(sc2n2c(SCc4ccccc4)nnc12)CCCC3,0
16,CC1CCN(C(=O)CSCC(=O)Nc2nc(-c3cccs3)cs2)CC1,0
17,COc1cccc(OC)c1C(=O)Nc1cccc(C(C)=O)c1,2
18,Cc1cc(=O)n2nc(-c3ccccc3)sc2n1,0
19,O=C1c2ccccc2C(=O)N1CCCn1nnc(-c2ccc(N3CCOCC3)cc2)n1,3
20,COc1ccc(CCNC(=O)c2nc3ncccn3n2)cc1OC,0

row,Compound,inhibition [%]
1,Cc1nc2ncnn2c(N2CCC(C(=O)NCC3CCCO3)CC2)c1Cc1ccccc1 (stereo not given),0
2,CC1=C(c2ccc(Cl)cc2)[N+](=O)C(C)(C)N1[O-],0
3,CSc1c(C#N)c(N)c(C#N)c2c1COC(C)(C)C2,0
4,Nn1c(SCC(=O)Nc2ccc(S(=O)(=O)N3CCCC3)cc2)nnc1C(F)(F)F,0
5,Cc1cc(C)cc(OCCCC(=O)O)c1,4
6,N#C/C(C(=O)N1CCOCC1)=C1/SC(Cc2ccccc2)C(=O)N1c1ccccc1 (stereo not given),0
7,C=CCNC(=O)c1cc(-c2ccccc2O)on1,0
8,Cc1cc(SCC(N)=O)nc(SCC(=O)c2ccccc2)n1,0
9,CCCCOc1ccc(C(=O)N2CCC(C)CC2)cc1,0
10,CC(=O)NC(C(=O)NCC(N)=O)C(C)C (stereo not given) (Ac-[ξV]-Gly-NH2),0
11,CCN(CCCNC(=O)CCNC(=O)Cn1ccc2ccccc2c1=O)c1ccccc1,1
12,COc1ccc(S(=O)(=O)N2CCCC(C(=O)NCc3ccccn3)C2)cc1 (stereo not given),7
13,CCCn1nnc(NCc2ccc(OCc3cccs3)c(OC)c2)n1,0
14,O=C(Nc1nccs1)NC(C(F)(F)F)C(F)(F)F,7
15,CCNc1oc(COc2cccc(C)c2)nc1C#N,5
16,O=S(=O)(NCc1ccccc1)c1ccc2c(c1)OCCO2,0
17,O=C(CCSc1nccn1Cc1ccccc1)N1CCOCC1,0
18,Cc1ccc(Cl)cc1N1CCN(C(=O)c2cn(C)c(=O)c3c2c2ccccc2n3C)CC1,3
19,COC(=O)c1cc2ccsc2n1Cc1nc(-c2ccc(OC)cc2)oc1C,9
20,c1cc(CNc2ccc3c(c2)OCO3)ccn1,0
